# Results as given in PubChem BioAssay (NCI).
# “And” between values parts separate entries of the source, which are not always exact repeats. Identical values can stand only once. This is part of a sample that, as a whole, favours compounds with a hit. Of some 83,000 tested, about 20% had one in any assay.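 48-hour exposure, single concentration, 96-well plates; percent growth endpoint where 0 means no net growth. Active: below 10.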 The source made the active and inactive calls.
# Key:
# Test in all cases: NCI-60 one-dose screen, 48 h (100 = growth as untreated, 0 = no growth, -100 = all killed)
# Conditions in all cases: 10 µM unless noted
# [1] = test system: SK-MEL-2 melanoma
# [2] = test system: EKVX NSCLC
# [3] = test system: SN12C renal
# [4] = test system: UO-31 renal
# [5] = test system: TK-10 renal
# [6] = test system: ACHN renal
# [7] = test system: CAKI-1 renal
# [8] = test system: A498 renal
# [9] = test system: MOLT-4 leukemia
# [10] = test system: SR leukemia
# [11] = test system: RPMI-8226 leukemia
# [12] = test system: OVCAR-8 ovarian
# [13] = test system: OVCAR-5 ovarian
# [14] = test system: OVCAR-4 ovarian
# [15] = test system: IGROV1 ovarian
# [16] = test system: OVCAR-3 ovarian
# [17] = test system: HS 578T breast
# [18] = test system: NCI/ADR-RES ovarian
# [19] = test system: CCRF-CEM leukemia
# [20] = test system: SK-OV-3 ovarian
Compound,growth [1],growth [2],growth [3],growth [4],growth [5],growth [6],growth [7],growth [8],growth [9],growth [10],growth [11],growth [12],growth [13],growth [14],growth [15],growth [16],growth [17],growth [18],growth [19],growth [20]
CCN(CC)CCCC(C)Nc1ccnc2cc(Oc3ccccc3)ccc12 (configuration not stated),115% (inactive),83.7% (inactive) and 74.9% (inactive),71.2% (inactive) and 74.4% (inactive),49.2% (inactive) and 50.6% (inactive),91.3% (inactive),73.6% (inactive) and 80.6% (inactive),68.8% (inactive),59.1% (inactive) and 55.4% (inactive),65.1% (inactive) and 80.7% (inactive),9.09% (active) and 33.9% (inactive),68.6% (inactive),63.1% (inactive) and 77.7% (inactive),82.7% (inactive) and 90.8% (inactive),75.2% (inactive) and 92.9% (inactive),-53.5% (active) and 63.2% (inactive),83.4% (inactive) and 85.8% (inactive),69% (inactive),102% (inactive) and 96.9% (inactive),,
CC1=CCC2CC1C2(C)C (configuration not stated),88.2% (inactive) and 108% (inactive),91.7% (inactive) and 83.2% (inactive),103% (inactive) and 94.4% (inactive),89% (inactive) and 96.1% (inactive),113% (inactive) and 119% (inactive),102% (inactive) and 96.1% (inactive),76.2% (inactive) and 82.8% (inactive),103% (inactive) and 81% (inactive),96.1% (inactive) and 96% (inactive),96.9% (inactive) and 91.4% (inactive),137% (inactive) and 120% (inactive),97.7% (inactive) and 95.8% (inactive),80.1% (inactive) and 74.2% (inactive),112% (inactive) and 109% (inactive),35.4% (inactive),89.2% (inactive) and 95.1% (inactive),,102% (inactive) and 81.8% (inactive),,
Cc1cc(C)c(N)c(Br)c1,96.9% (inactive) and 99.3% (inactive),110% (inactive) and 97.1% (inactive),110% (inactive) and 101% (inactive),92.3% (inactive) and 87.9% (inactive),108% (inactive) and 112% (inactive),106% (inactive) and 95.4% (inactive),91.4% (inactive) and 74.5% (inactive),134% (inactive) and 88.8% (inactive),106% (inactive) and 111% (inactive),,100% (inactive) and 96.7% (inactive),123% (inactive) and 106% (inactive),101% (inactive) and 78.3% (inactive),107% (inactive) and 88.6% (inactive),97.1% (inactive) and 97.7% (inactive),117% (inactive) and 96.8% (inactive),121% (inactive) and 93.6% (inactive),113% (inactive) and 69.2% (inactive),97.4% (inactive) and 90.1% (inactive),
O=C(CCc1ccc(O)cc1)N/N=C/c1cc(Br)ccc1O,80.7% (inactive),91% (inactive),63.7% (inactive),19.5% (inactive),88.9% (inactive),27% (inactive),18.7% (inactive),78.5% (inactive),8.16% (active),26.6% (inactive),45.2% (inactive),56.2% (inactive),53.3% (inactive),34.7% (inactive),62.5% (inactive),44.4% (inactive),90.3% (inactive),16.7% (inactive),,61.2% (inactive)
Cc1ccc(NCSc2ccc(Cl)cc2)cc1,108% (inactive) and 93.6% (inactive),92.7% (inactive) and 77.3% (inactive),46.2% (inactive) and 42.7% (inactive),27% (inactive) and 14.7% (inactive),90.8% (inactive) and 78.2% (inactive),88.4% (inactive) and 99.6% (inactive),59.5% (inactive),62.5% (inactive) and 66.3% (inactive),25.1% (inactive) and 47.8% (inactive),,20.8% (inactive),97.3% (inactive) and 93.2% (inactive),106% (inactive),,103% (inactive) and 80.7% (inactive),71.6% (inactive) and 78.9% (inactive),,88% (inactive) and 95.8% (inactive),17.8% (inactive),96.2% (inactive) and 97% (inactive)
CC(=O)C(/C=N/C(N)=O)=C(/C)O,119% (inactive),108% (inactive),105% (inactive),91.1% (inactive),105% (inactive),99.8% (inactive),97.9% (inactive),92.7% (inactive),111% (inactive),96.9% (inactive),112% (inactive),104% (inactive),109% (inactive),114% (inactive),114% (inactive),121% (inactive),108% (inactive),99.4% (inactive),,
CCc1c(CC(=O)O)c2cc(C)ccc2n1Cc1ccc(Cl)cc1,103% (inactive) and 90.9% (inactive),98.8% (inactive) and 93.4% (inactive),91.1% (inactive) and 82.4% (inactive),76.6% (inactive) and 73.4% (inactive),99.7% (inactive) and 262% (inactive),93.5% (inactive) and 96.1% (inactive),90% (inactive),114% (inactive) and 108% (inactive),96.9% (inactive) and 152% (inactive),91.5% (inactive) and 146% (inactive),97.1% (inactive),82.9% (inactive) and 100% (inactive),98.2% (inactive) and 98.6% (inactive),85.5% (inactive) and 105% (inactive),92.3% (inactive),93.8% (inactive) and 110% (inactive),87.2% (inactive) and 113% (inactive),98.4% (inactive) and 98.7% (inactive),,97.9% (inactive) and 42.4% (inactive)
Cc1cccc(/C=C\C(=O)c2ccccc2)c1,100% (inactive) and 103% (inactive),97.8% (inactive) and 101% (inactive),89.7% (inactive) and 102% (inactive),67.3% (inactive) and 82.2% (inactive),86.9% (inactive) and 96.3% (inactive),124% (inactive) and 110% (inactive),92.8% (inactive) and 95.1% (inactive),95.2% (inactive) and 68.2% (inactive),91.5% (inactive) and 49.1% (inactive),,26% (inactive),93.9% (inactive) and 101% (inactive),104% (inactive) and 103% (inactive),93.3% (inactive) and 113% (inactive),91.6% (inactive),98.8% (inactive) and 101% (inactive),112% (inactive) and 104% (inactive),97% (inactive) and 101% (inactive),78.9% (inactive) and 64.5% (inactive),
NC(=O)C1CC2C=CC1C2 (configuration not stated),98.6% (inactive) and 112% (inactive),102% (inactive) and 94.7% (inactive),103% (inactive) and 99.6% (inactive),100% (inactive) and 86.8% (inactive),120% (inactive) and 117% (inactive),101% (inactive) and 95.3% (inactive),76.1% (inactive) and 69.2% (inactive),112% (inactive) and 89.4% (inactive),103% (inactive) and 102% (inactive),112% (inactive) and 105% (inactive),144% (inactive) and 87.5% (inactive),97% (inactive) and 95.1% (inactive),89.8% (inactive) and 95.3% (inactive),107% (inactive) and 120% (inactive),70.1% (inactive) and 87.3% (inactive),93.2% (inactive) and 106% (inactive),110% (inactive) and 94.3% (inactive),108% (inactive) and 102% (inactive),,111% (inactive) and 121% (inactive)
O=C(N/N=C/c1cccc2ccccc12)C1CC1,98.6% (inactive) and 115% (inactive),72.5% (inactive) and 53% (inactive),104% (inactive) and 88.6% (inactive),90.1% (inactive) and 102% (inactive),131% (inactive) and 121% (inactive),127% (inactive) and 110% (inactive),108% (inactive) and 90% (inactive),102% (inactive),67.1% (inactive) and 113% (inactive),93.6% (inactive),85.6% (inactive) and 97.8% (inactive),101% (inactive) and 98.5% (inactive),122% (inactive) and 100% (inactive),101% (inactive),118% (inactive) and 107% (inactive),113% (inactive) and 112% (inactive),109% (inactive) and 98.6% (inactive),115% (inactive) and 97.8% (inactive),,108% (inactive) and 117% (inactive)
